Source: PubChem BioAssay (EPA / NIEHS)
Where “and” joins values, the source holds several entries; their conditions need not be identical. Identical values can stand only once. Records with an inconclusive call do not appear. Some compounds were tested as several samples or in several runs, with calls that do not always agree. Calls of active or inactive are those of the source. Rule for the calls, unless noted: active = hit-call score of the fitted dose curve at least 0.9, where 1 is the maximum; inactive = score below 0.9.

Experiments:
[1] = ATG_PBREM_CIS: Attagene CIS-FACTORIAL HepG2 Assay for human Phenobarbital-responsive Enhancer Module (PBREM) (AID 2282955); conditions: HepG2 PBREM cis-reporter, Attagene multiplexed transcription; actives raise or lower the signal
In short: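 Endogenous transcription factors in human liver HepG2 cells drive a PBREM cis-element reporter, whose transcript level after 24 h treatment is quantified by RT-PCR with capillary electrophoresis; activity fitted in both directions against DMSO.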

[2] = target: Paired box protein Pax-6 (Homo sapiens) (UniProt P26367); experiment: ATG_Pax6_CIS: Attagene CIS-FACTORIAL HepG2 Assay for human Paired Box 6 (PAX6) (AID 2282956); conditions: HepG2 CIS-FACTORIAL PAX6 reporter transcription, RNA readout; actives raise or lower the signal
In short: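 Fluorescent RT-PCR products separated by capillary electrophoresis report PAX6-linked promoter mRNA in HepG2 cells 24 h post-dose. Curves fitted bidirectionally, DMSO as negative control.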

[3] = ATG_PXRE_CIS: Attagene CIS-FACTORIAL HepG2 Assay for human Pregnane X Receptor Element (PXRE) (AID 2282957); conditions: HepG2 Attagene CIS-FACTORIAL PXRE reporter, mRNA; actives raise or lower the signal
In short: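 Endogenous transcription factor activity in HepG2 was gauged through induction of reporter mRNA driven by a cis-regulating promoter element, sampled 24 h post-treatment. Activity was fitted in both directions against DMSO negative control.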

[4] = ATG_PPRE_CIS: Attagene CIS-FACTORIAL HepG2 Assay for human Peroxisome Proliferator-activated Response Element (PPRE) (AID 2282958); conditions: HepG2 PPRE cis-element reporter, Attagene transcription factor profiling; actives raise or lower the signal
In short: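 HepG2, transient MRTU transfection (cis promoter elements, endogenous TFs). 24 h dosing. RNA → oligo(dT) RT → PCR → 6-FAM primer extension → HpaI digest → CE. Bidirectional fit vs DMSO.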

[5] = ATG_RORE_CIS: Attagene CIS-FACTORIAL HepG2 Assay for human RAR-related Orphan Receptor Element (RORE) (AID 2282959); conditions: HepG2 Attagene cis-factorial RORE reporter, mRNA; actives raise or lower the signal
In short: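 Transient MRTU transfection of human HepG2 liver cells (FuGene 6); 24 h compound exposure; TriZol RNA, oligo(dT) RT, PCR, FAM labeling, HpaI cut, CE fragment analysis. DMSO = negative control/baseline.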

[6] = ATG_Sox_CIS: Attagene CIS-FACTORIAL HepG2 Assay for human SRY-box transcription factor (SOX) (AID 2282960); conditions: HepG2 Attagene cis-factorial SOX reporter, mRNA; actives raise or lower the signal
In short: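 Endogenous factor activity in human liver HepG2 cells carrying transfected cis-regulated reporter units. RNA taken 24 h post-dose, reverse-transcribed, PCR-amplified and sized by capillary electrophoresis. Gain or loss of signal fitted relative to DMSO.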

[7] = target: Transcription factor Sp1 (Homo sapiens) (UniProt P08047); experiment: ATG_Sp1_CIS: Attagene CIS-FACTORIAL HepG2 Assay for human Specificity Protein 1 (Sp1) (AID 2282961); conditions: HepG2 Sp1 cis-reporter transcription, actives raise or lower the signal
In short: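 Transient MRTU-transfected HepG2, 24 h compound exposure. Total RNA → oligo(dT) RT → PCR of reporter → 6-FAM primer extension → HpaI digest → CE. Endpoint fitted both directions vs DMSO.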

[8] = ATG_SREBP_CIS: Attagene CIS-FACTORIAL HepG2 Assay for human Sterol Regulatory Element Binding (SREBP) (AID 2282962); conditions: HepG2 Attagene cis-factorial SREBP reporter, mRNA; actives raise or lower the signal
In short: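 Endogenous factor activity is measured in HepG2 through multiplexed reporter units under cis-element control. Following a 24 h incubation, reporter transcripts are reverse-transcribed, PCR-amplified and sized by capillary electrophoresis; activity is fitted in both directions relative to DMSO.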

[9] = target: Signal transducer and activator of transcription 3 (Homo sapiens) (UniProt P40763); experiment: ATG_STAT3_CIS: Attagene CIS-FACTORIAL HepG2 Assay for human Signal Transducer and Activator of Transcription 3 (STAT3) (AID 2282963); conditions: HepG2, Attagene cis-factorial STAT3 reporter transcription; actives raise or lower the signal
In short: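 Fluorescence intensity of 6-FAM-labelled reporter fragments, separated by capillary electrophoresis after RT-PCR, gave the signal. Cells were HepG2 transfected with cis-element reporter units and treated 24 h; fitting was bidirectional relative to DMSO.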

[10] = ATG_TA_CIS: Attagene CIS-FACTORIAL HepG2 Assay for human TA Basal Promoter (AID 2282964); conditions: HepG2 Attagene CIS-factorial TA basal promoter reporter; actives raise or lower the signal
In short: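 Fluorescence from labelled RT-PCR reporter fragments, separated by capillary electrophoresis, gives the signal. Cells: HepG2 transiently carrying multiple reporter units, 24 h chemical dosing. Gain or loss relative to DMSO.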

[11] = ATG_TCF_b_cat_CIS: Attagene CIS-FACTORIAL HepG2 Assay for human T-Cell-Factor with beta-catenin (TCF/b-cat) (AID 2282965); conditions: HepG2 TCF/beta-catenin cis-reporter transcription, actives raise or lower the signal
In short: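 Cells of the HepG2 line carry transiently transfected reporter units whose promoters respond to endogenous factors. Twenty-four hours post-dosing, reporter mRNA induction is measured by fluorescent RT-PCR and capillary electrophoresis, with DMSO as baseline.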

[12] = ATG_TGFb_CIS: Attagene CIS-FACTORIAL HepG2 Assay for human Transforming Growth Factor (TGF) (AID 2282967); conditions: HepG2 Attagene CIS TGFb reporter, mRNA transcription; actives raise or lower the signal
In short: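 Bidirectional fitting relative to DMSO gave the endpoint. Underlying data: reporter mRNA from HepG2 cells carrying transiently transfected cis-regulated reporter constructs, harvested 24 h after dosing and analyzed by RT-PCR and capillary electrophoresis.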

[13] = ATG_VDRE_CIS: Attagene CIS-FACTORIAL HepG2 Assay for human Vitamin D Receptor Element (VDRE) (AID 2282968); conditions: HepG2 VDRE cis-reporter transcription, actives raise or lower the signal
In short: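 Compounds were applied for 24 h to HepG2 cells transfected with promoter-regulated reporter units. Total RNA was reverse-transcribed, and reporter amplicons were fluorescently labelled and sized by capillary electrophoresis.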

[14] = target: Nuclear receptor subfamily 1 group I member 3 (Homo sapiens) (UniProt Q14994); experiment: ATG_CAR_TRANS: Attagene TRANS-FACTORIAL HepG2 Assay for human Constitutive Androstane Receptor (CAR) (AID 2282969; active = hit-call score of the fitted dose curve at least 0.9, where 1 is the maximum;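 note: activators raise reporter mRNA above DMSO so AC50 marks induction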); conditions: HepG2 Attagene TRANS-FACTORIAL CAR reporter
In short: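 Transiently transfected HepG2, multiplex TRANS reporters (CAR-Gal4 chimera driving GAL4-UAS reporter). 24 h dosing. Readout: reporter transcript by RT-PCR + capillary electrophoresis, fluorescence intensity; positive direction vs DMSO.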

[15] = target: X-box-binding protein 1 (Homo sapiens) (UniProt P17861); experiment: ATG_Xbp1_CIS: Attagene CIS-FACTORIAL HepG2 Assay for human X-box Binding Protein 1 (XBP1) (AID 2282972); conditions: HepG2 XBP1 cis-element reporter, Attagene multiplex; actives raise or lower the signal
In short: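 Multiplexed cis-reporter readout in transfected HepG2 liver cells. Exposure lasted 24 hours. Activity in either direction was fitted against DMSO as negative control and baseline.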

[16] = target: Androgen receptor (Homo sapiens) (UniProt P10275); experiment: ATG_AR_TRANS: Attagene TRANS-FACTORIAL HepG2 Assay for human Androgen Receptor (AR) (AID 2282973; active = hit-call score of the fitted dose curve at least 0.9, where 1 is the maximum); conditions: HepG2 Attagene TRANS-FACTORIAL AR reporter transcription
In short: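 Transfected HepG2, 24 h treatment, chimeric NR-Gal4 driving GAL4-UAS reporters. mRNA induction by RT-PCR/capillary electrophoresis fluorescence; DMSO as negative control and baseline.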

[17] = ATG_M_19_TRANS: Attagene TRANS-FACTORIAL HepG2 Assay for M19 Transcription Factor (Internal Marker) (AID 2282974; active = hit-call score of the fitted dose curve at least 0.9, where 1 is the maximum); conditions: HepG2 Attagene TRANS-FACTORIAL M19 internal marker reporter
In short: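 Fluorescence of 6-FAM-labelled reporter cDNA fragments, separated by capillary electrophoresis, served as the readout. These derived from HepG2 cells carrying transfected GAL4-UAS reporter units after 24 h dosing, with DMSO as negative control.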

[18] = ATG_TAL_CIS: Attagene CIS-FACTORIAL HepG2 Assay for human TAL Basal Promoter (AID 2282966); conditions: HepG2 Attagene cis-factorial TAL promoter reporter; actives raise or lower the signal;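 note: background control endpoint measuring basal TAL promoter reporter mRNA not a specific factor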
In short: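 Endogenous transcription-factor activity is sensed in HepG2 cells through transfected cis-promoter reporter constructs. After 24 h dosing, reporter transcripts are quantified by RT-PCR and capillary electrophoresis. Gain or loss of signal is fitted relative to DMSO.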

[19] = target: Estrogen receptor (Homo sapiens) (UniProt P03372); experiment: ATG_ERa_TRANS: Attagene TRANS-FACTORIAL HepG2 Assay for human Estrogen Receptor alpha (ERa) (AID 2282970; active = hit-call score of the fitted dose curve at least 0.9, where 1 is the maximum); conditions: HepG2 Attagene TRANS ERa GAL4 reporter, mRNA
In short: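 Transfected HepG2 cells carrying GAL4-UAS-driven reporter units were dosed for 24 hours. Total RNA was reverse-transcribed, reporter sequences PCR-amplified, FAM-labelled, HpaI-digested and resolved by capillary electrophoresis. Increases over DMSO control defined activity.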

[20] = target: Steroid hormone receptor ERR1 (Homo sapiens) (UniProt P11474); experiment: ATG_ERRa_TRANS: Attagene TRANS-FACTORIAL HepG2 Assay for human Estrogen-Related Receptor alpha (ERRa) (AID 2282971; active = hit-call score of the fitted dose curve at least 0.9, where 1 is the maximum); conditions: HepG2 Attagene TRANS reporter, ERRa transactivation
In short: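 HepG2 cells were transiently transfected with multiple GAL4-UAS reporter units, then dosed with compound for 24 h. Total RNA was reverse-transcribed, reporter cDNA PCR-amplified and fluorescently labelled, and fragments resolved by capillary electrophoresis; induction was compared with DMSO.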

Measured: AC50

Nuclear receptor subfamily 1 group I member 3 (Homo sapiens), sequence (Q14994 whole entry, looked up, the tested form may be a part): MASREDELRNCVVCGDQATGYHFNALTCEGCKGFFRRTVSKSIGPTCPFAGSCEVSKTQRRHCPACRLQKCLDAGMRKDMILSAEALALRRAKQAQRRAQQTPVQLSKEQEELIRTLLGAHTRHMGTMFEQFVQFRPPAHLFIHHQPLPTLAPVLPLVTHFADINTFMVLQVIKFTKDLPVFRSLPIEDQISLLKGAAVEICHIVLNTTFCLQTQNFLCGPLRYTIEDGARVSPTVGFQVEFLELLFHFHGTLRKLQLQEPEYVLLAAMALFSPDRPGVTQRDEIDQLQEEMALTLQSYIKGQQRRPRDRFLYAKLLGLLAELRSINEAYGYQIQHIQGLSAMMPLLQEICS
Transcription factor Sp1 (Homo sapiens), sequence (P08047 whole entry, looked up): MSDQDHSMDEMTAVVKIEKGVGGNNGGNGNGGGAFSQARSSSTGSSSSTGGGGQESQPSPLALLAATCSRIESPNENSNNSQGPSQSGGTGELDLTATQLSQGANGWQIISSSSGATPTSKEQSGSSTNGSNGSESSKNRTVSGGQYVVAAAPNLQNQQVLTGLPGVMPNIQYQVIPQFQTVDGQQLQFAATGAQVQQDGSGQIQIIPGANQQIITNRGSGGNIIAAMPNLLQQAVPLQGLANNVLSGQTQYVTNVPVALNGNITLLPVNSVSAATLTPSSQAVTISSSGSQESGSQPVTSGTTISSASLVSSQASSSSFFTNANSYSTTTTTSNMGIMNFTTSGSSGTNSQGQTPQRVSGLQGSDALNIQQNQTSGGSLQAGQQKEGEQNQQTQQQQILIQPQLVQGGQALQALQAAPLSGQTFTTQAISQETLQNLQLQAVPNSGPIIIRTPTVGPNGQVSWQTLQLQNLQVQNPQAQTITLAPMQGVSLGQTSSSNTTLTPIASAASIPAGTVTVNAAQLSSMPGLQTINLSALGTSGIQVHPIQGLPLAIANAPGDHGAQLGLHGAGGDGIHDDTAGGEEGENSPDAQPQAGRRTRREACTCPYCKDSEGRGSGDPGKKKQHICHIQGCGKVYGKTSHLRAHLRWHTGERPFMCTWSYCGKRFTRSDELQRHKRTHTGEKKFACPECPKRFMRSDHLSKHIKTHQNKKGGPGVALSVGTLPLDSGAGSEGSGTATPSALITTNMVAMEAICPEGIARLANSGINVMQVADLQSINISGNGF
X-box-binding protein 1 (Homo sapiens), sequence (P17861 whole entry, looked up): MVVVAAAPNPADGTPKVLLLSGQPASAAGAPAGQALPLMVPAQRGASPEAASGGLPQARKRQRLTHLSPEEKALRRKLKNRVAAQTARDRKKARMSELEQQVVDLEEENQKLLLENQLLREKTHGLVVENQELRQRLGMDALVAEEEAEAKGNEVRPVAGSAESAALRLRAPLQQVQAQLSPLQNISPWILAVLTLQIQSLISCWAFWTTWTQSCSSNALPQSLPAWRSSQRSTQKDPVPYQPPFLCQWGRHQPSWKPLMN
Paired box protein Pax-6 (Homo sapiens), sequence (P26367 whole entry, looked up): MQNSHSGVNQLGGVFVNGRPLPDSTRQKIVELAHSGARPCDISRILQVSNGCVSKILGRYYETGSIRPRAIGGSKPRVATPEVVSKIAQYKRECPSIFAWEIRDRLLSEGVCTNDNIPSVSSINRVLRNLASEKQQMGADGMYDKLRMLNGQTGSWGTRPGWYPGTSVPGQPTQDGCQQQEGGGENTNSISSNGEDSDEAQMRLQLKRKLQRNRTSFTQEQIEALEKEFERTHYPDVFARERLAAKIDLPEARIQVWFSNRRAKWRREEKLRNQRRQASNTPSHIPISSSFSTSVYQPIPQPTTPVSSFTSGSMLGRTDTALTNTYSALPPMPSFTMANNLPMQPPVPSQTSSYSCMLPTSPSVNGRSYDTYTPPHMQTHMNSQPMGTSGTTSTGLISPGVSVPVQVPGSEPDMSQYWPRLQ
Estrogen receptor (Homo sapiens), sequence (P03372 whole entry, looked up, the tested form may be a part): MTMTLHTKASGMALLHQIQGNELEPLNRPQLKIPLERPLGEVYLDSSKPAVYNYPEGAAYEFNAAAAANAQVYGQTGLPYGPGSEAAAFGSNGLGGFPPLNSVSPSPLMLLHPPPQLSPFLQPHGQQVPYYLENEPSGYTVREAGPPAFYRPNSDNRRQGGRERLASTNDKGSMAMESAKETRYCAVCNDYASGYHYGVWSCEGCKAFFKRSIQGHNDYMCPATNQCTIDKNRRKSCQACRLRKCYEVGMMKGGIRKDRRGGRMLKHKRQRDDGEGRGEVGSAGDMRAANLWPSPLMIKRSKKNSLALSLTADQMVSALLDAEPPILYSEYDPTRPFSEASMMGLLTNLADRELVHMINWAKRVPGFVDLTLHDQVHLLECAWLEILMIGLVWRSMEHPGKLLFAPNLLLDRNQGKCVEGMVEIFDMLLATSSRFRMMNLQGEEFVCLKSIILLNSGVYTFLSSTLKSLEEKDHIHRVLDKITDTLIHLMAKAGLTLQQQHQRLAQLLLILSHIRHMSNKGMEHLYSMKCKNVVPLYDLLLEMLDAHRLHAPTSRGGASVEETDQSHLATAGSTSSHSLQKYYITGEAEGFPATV
Signal transducer and activator of transcription 3 (Homo sapiens), sequence (P40763 whole entry, looked up, the tested form may be a part): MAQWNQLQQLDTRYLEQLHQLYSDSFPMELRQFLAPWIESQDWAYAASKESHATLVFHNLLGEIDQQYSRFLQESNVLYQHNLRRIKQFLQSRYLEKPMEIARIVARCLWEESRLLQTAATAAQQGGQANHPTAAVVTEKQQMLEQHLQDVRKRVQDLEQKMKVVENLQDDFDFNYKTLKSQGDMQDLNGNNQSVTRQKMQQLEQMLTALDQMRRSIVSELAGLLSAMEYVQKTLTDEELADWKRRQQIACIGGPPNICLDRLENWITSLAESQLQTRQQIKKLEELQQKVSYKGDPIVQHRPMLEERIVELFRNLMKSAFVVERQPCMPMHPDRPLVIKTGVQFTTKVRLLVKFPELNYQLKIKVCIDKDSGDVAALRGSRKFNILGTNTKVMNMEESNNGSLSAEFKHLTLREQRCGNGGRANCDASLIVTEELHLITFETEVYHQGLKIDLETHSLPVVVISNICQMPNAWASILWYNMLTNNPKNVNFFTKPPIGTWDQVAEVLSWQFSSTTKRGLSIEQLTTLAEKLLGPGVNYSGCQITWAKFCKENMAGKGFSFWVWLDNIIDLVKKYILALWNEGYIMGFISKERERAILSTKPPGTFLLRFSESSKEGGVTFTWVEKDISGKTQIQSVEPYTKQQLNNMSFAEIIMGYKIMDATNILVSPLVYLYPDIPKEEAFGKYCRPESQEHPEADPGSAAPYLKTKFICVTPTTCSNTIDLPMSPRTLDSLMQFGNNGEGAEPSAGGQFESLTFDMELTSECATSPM
Androgen receptor (Homo sapiens), sequence (P10275 whole entry, looked up, the tested form may be a part): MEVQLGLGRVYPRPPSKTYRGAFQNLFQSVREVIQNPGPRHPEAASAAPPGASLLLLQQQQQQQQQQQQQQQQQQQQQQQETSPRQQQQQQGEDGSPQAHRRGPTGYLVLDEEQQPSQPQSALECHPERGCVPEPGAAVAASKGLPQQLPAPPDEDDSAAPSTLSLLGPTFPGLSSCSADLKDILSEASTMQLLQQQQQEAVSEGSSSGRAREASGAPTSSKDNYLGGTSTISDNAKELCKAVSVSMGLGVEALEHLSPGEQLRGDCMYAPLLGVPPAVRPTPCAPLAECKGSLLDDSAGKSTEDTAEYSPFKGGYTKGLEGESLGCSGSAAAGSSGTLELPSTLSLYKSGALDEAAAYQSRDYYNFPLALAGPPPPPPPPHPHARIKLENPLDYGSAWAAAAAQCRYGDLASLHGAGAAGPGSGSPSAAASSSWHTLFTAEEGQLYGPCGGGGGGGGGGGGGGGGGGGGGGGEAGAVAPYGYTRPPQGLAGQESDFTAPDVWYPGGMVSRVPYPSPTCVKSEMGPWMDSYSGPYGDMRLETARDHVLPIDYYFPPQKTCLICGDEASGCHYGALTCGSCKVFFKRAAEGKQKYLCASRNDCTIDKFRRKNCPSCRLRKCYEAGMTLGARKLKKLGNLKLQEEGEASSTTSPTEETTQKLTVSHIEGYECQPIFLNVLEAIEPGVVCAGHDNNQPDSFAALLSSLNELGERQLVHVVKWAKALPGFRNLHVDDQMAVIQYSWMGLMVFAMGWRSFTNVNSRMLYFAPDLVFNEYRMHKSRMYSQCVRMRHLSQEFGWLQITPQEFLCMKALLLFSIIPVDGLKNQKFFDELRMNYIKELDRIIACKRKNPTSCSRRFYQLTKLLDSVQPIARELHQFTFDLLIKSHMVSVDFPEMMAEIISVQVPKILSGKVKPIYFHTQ
Steroid hormone receptor ERR1 (Homo sapiens), sequence (P11474 whole entry, looked up, the tested form may be a part): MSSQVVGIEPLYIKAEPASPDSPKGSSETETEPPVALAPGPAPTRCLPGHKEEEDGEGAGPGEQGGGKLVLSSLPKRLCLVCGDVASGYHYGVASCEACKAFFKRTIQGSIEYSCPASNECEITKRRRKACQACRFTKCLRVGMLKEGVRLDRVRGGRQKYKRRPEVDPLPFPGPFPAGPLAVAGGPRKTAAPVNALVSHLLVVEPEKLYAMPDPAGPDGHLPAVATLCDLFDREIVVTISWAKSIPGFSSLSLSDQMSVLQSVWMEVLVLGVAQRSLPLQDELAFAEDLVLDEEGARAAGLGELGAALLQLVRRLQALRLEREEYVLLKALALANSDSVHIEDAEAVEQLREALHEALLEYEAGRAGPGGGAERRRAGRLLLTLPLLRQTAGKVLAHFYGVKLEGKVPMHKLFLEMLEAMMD

CCCCCCCc1ccc(O)cc1
inactive: [1] | [2] | [3] | [4] | [5] | [6] | [7] | [8] | [9] | [10] | [11] | [12] | [13] | [14] | [15] | [16] | [17]
active: [3] 8.05 µM and 14.2 µM and 16.6 µM

CC(O)C#N (stereo not drawn)
not listed: [14] | [17] | [20]
inactive: all other assays above

N#C/C=C/c1ccccc1
not listed: [17] | [19] | [20]
inactive: all other assays above

NC(=O)C(F)(F)C(F)(F)F
not listed: [14]
inactive: all other assays above

N#Cc1c(-c2ccc(Cl)cc2)[nH]c(C(F)(F)F)c1Br
active: [1] 0.122 µM | [3] 2.6 µM | [5] 1 µM | [8] 0.274 µM | [13] 0.605 µM
not listed: [14] | [20]
inactive: all other assays above

O=c1[nH]c2ccccc2c(=O)o1
not listed: [16] | [17] | [20]
inactive: all other assays above

CC(C)CBr
not listed: [14] | [17] | [20]
inactive: all other assays above
